Seven compounds from PubChem BioAssay (NCATS) can be followed below.

Records with an inconclusive call do not appear. Calls of active or inactive are those of the source. Unless noted, calls come from the whole dose curve; as a rule, active = well fitted curve in the direction sought with a large enough effect; inconclusive = small, poorly fitted or top-dose-only effect, or another doubt; inactive = no such curve, though single readings can be large; an effect the other way counts as inactive or inconclusive.

Assay [1] is described as follows: qHTS assay for small molecule antagonists of peroxisome proliferator-activated receptor delta signaling (AID 588535; active = well fitted inhibition curve with a large enough effect in the signal ratio, with a control signal flat, not every such curve was filed as active; the % refers to the signal ratio; note: potency is the fitted concentration of half-maximal effect;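 for max response: cells co-treated with a PPAR-delta agonist as stimulator during compound exposure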). To be noted: HEK293T PPARd-UAS-bla, beta-lactamase FRET ratio, 18 h; 460 nm channel. Summed up: (§1)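 HEK293T PPAR-delta-UAS-bla cells, 4000/well, 2% charcoal/dextran FBS; 5 h 37 C; cpd titration; 18 h 37 C; CCF4 2 h RT; FI 460/530 nm; Hill fit → IC50, efficacy.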
For orientation: qHTS replaces the single test concentration by a dilution series.

For assay [2], the target named is Peroxisome proliferator-activated receptor delta (Homo sapiens) (UniProt Q03181). Described as above. The conditions noted are these: HEK293T PPARd-UAS-bla, beta-lactamase FRET ratio, 18 h; series mostly up to 76.7 µM. Summed up:
as §1

Assay [3] is described as follows: qHTS assay for environmental chemicals that activate the Aryl hydrocarbon Receptor (AhR) signaling pathway (AID 651777). Note: % of control where 0% means no effect; nearly all actives have a fitted effect of over 15% in size. To be noted: 1A2-DRE human hepatoma cells, luciferase, 24 h; activation: stronger effect = higher value. Summed up: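 Reporter gene assay: hepatoma cells with DRE/CYP1A2-luciferase, 24 hr compound incubation at 37 C, 5% CO2, luminescence after One-Glo (30 min, RT).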

Assay [4] deals with Peroxisome proliferator-activated receptor alpha (Homo sapiens) (UniProt Q07869). Kind of assay: qHTS assay for small molecule agonists of the peroxisome proliferator-activated receptor alpha (PPARalpha) signaling pathway (AID 651778). Note: % of control where 0% means no effect. The conditions noted are these: PathHunter PPARalpha complementation, chemiluminescence, 6 h; max response: stronger effect = higher value. Summed up:
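Chemiluminescence from complemented enzyme reported PPARalpha activation in cells after 6 hr of compound treatment at 37 C. The detection reagent was incubated for 60 min at room temperature, and compounds were scored as agonists.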

The nature of assay [5]: qHTS assay for small molecule agonists of the antioxidant response element (ARE) signaling pathway measured by Nrf2-dependant transcriptional activity (AID 720636; active = well fitted curve in the direction sought with a large enough effect in the repeat runs; an effect the other way counts as inactive or inconclusive; note: % of control where 0% means no effect). The conditions noted are these: ARE-luc HepG2, Nrf2 luciferase reporter, 16 h; series mostly up to 92.4 µM. Summed up: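 Nrf2-dependent transcription is measured in ARE-luc HepG2 cells: compound is applied for 16 hr at 37 C after a 6 hr attachment period, and luciferase activity is quantified by luminescence using ONE-Glo.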

Assay [6] can be described thus: qHTS assay for small molecule agonists of the antioxidant response element (ARE) signaling pathway measured by Nrf2-dependant transcriptional activity - cell viability counter screen (AID 720653; active = well fitted curve in the direction sought with a large enough effect in the repeat runs; an effect the other way counts as inactive or inconclusive; note: potency is the fitted concentration of half-maximal effect; for max response: % is set by controls: 0 for no effect and ±100 for the full control effect). The conditions noted are these: ARE-bla HepG2 viability, CellTiter-Glo ATP luminescence, 16 h; max response: stronger effect = lower value. Summed up: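 Cytotoxicity counter screen: intracellular ATP quantified by CellTiter-Glo luminescence in the same ARE-bla HepG2 plates, after 16 h compound exposure and a 2 h beta-lactamase substrate step.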

A short description of assay [7]: qHTS assay for cell viability of HEK293 cells (AID 743288). Note: nearly all actives have a fitted effect of over 50% in size. Note: potency is the fitted concentration of half-maximal effect. To be noted: ATP luminescence (CellTiter-Glo), 18 h; max response: stronger effect = lower value. Summed up:
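Environmental chemicals tested in qHTS format against parental HEK293 cells; 18 h treatment, 37 C; read-out ATP luminescence (CellTiter-Glo), 30 min RT development.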

Assay [8] addresses Peroxisome proliferator-activated receptor delta (Homo sapiens) (UniProt Q03181). Kind of assay: qHTS assay for small molecule agonists of peroxisome proliferator-activated receptor delta signaling (AID 588534; calls by dose curve;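 note: 0% = DMSO basal wells and 100% = positive control agonist at 10 µM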). To be noted: HEK293T PPARdelta-UAS-bla, beta-lactamase ratio, 18 h; series mostly up to 76.7 µM. Summed up: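 Fluorescence from CCF4 substrate cleavage by beta-lactamase reporter, read 2 hrs at RT, measured agonist activity. Compounds were tested with 18 hrs exposure at 37 C. Concentration-response data fitted to Hill equation.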

Assay [9] is described as follows: qHTS assay for small molecule antagonists of retinoid X receptor alpha signaling (AID 588546; active = well fitted inhibition curve with a large enough effect in the signal ratio, with a control signal flat, not every such curve was filed as active; the % refers to the signal ratio; note: potency is the fitted concentration of half-maximal effect;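 for max response: cells stimulated with 9-cis-retinoic acid as agonist; % is set by controls: 0 for no effect and ±100 for the full control effect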). To be noted: HEK293T RXRa-UAS-bla, beta-lactamase ratio, antagonist mode; measured here: W530 green channel, cytotoxicity proxy. Summed up: (§2)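 Beta-lactamase reporter inhibition, read as CCF4 fluorescence ratio (ex 405, em 460/530 nm) after 2 h at RT. HEK293T UAS-bla cells, 2500/well, were stimulated with 9-cis-RA at 500 or 100 nM final alongside test compound for 18 h at 37 C.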

Assay [10] deals with Retinoic acid receptor RXR-alpha (Homo sapiens) (UniProt P19793). The assay is described as above. To be noted: HEK293T RXRa-UAS-bla, beta-lactamase ratio, antagonist mode. Summed up:
as §2

Assay [11] can be described thus: qHTS assay for small molecule activators of the p53 signaling pathway (AID 651743; active = well fitted activation curve with a large enough effect in the signal ratio, not every such curve was filed as active; the % refers to the signal ratio; note: potency is the fitted concentration of half-maximal effect; for activation: % of control where 0% means no effect). To be noted: HCT-116 p53RE-bla, beta-lactamase FRET ratio, 16 h; activation: stronger effect = higher value. Summed up:
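Read-out is fluorescence intensity from the LiveBLAzer B/G FRET substrate, added for 2 hours at room temperature after HCT-116 p53RE-bla cells had been incubated with compounds for 16 hours at 37 C.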

The target of assay [12] is Estrogen receptor (Homo sapiens) (UniProt P03372). Kind of assay: qHTS assay for small molecule agonists of estrogen receptor alpha signaling (AID 588514; calls by dose curve;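 note: 0% = vehicle only and 100% = reference agonist; nearly all actives have a fitted effect of over 70% in size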). To be noted: ER-alpha-UAS-bla HEK293, beta-lactamase ratio, 18 h; series mostly up to 76.8 µM. Summed up:
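Cells were plated at 5000/well, incubated 4 hrs at 37 C, dosed with compound titration series, incubated 18 hrs at 37 C, loaded with CCF4 dye for 2 hrs at RT, then fluorescence was read.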

Assay [13] concerns the target Peroxisome proliferator-activated receptor gamma (Homo sapiens) (UniProt P37231). Kind of assay: qHTS assay for small molecule agonists of peroxisome proliferator-activated receptor gamma signaling (AID 588536; active = well fitted curve in the direction sought with a large enough effect in the signal ratio, with a control signal flat, not every such curve was filed as active; the % refers to the signal ratio;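 note: 0% = DMSO basal wells and 100% = rosiglitazone at 2 µM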). The conditions noted are these: HEK293 PPARg-UAS-bla, beta-lactamase ratio, 16 h; series mostly up to 76.7 µM. Summed up: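 GeneBLAzer PPAR-gamma-UAS-bla HEK293 cells in 1% charcoal/dextran-treated FBS medium were treated 16 h at 37 C with compounds. Beta-lactamase activity was read by CCF4 ratio (460/530 nm). Response was normalized to 2 uM rosiglitazone (100%) and DMSO, then Hill-fitted for EC50 and efficacy.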

Assay [14] deals with Thyroid hormone receptor beta (Homo sapiens) (UniProt P10828). Kind of assay: qHTS assay for small molecule antagonists of thyroid hormone receptor beta signaling (AID 588547; active = well fitted inhibition curve with a large enough effect in the signal ratio, with a control signal flat, not every such curve was filed as active; the % refers to the signal ratio;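 note: cells stimulated with 0.4 nM T3 agonist during compound exposure; % is set by controls: 0 for no effect and ±100 for the full control effect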). To be noted: TR-UAS-bla HEK293, beta-lactamase ratio, antagonist mode, 18 h. Summed up: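 Inhibition of T3-driven (0.4nM final) beta-lactamase reporter activity was measured over 0.59 nM to 92 uM compound after 18 h at 37 C. The cells were GripTite HEK293 TR-UAS-bla in charcoal/dextran-stripped serum, with CCF4 ratio read-out and IC50 from Hill fits.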

Assay [15] can be described thus: qHTS assay for cell viability of the p53RE-bla HCT-116 cell line (AID 743292). Note: % is set by controls: 0 for no effect and ±100 for the full control effect; nearly all actives have a fitted effect of over 55% in size. To be noted: p53RE-bla HCT-116 viability, ATP luminescence, 16 h; series mostly up to 95 µM. Summed up:
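ATP-based luminescence, 16 h compound exposure at 37 C, p53RE-bla HCT-116 cells at 4,000/well.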

In assay [16] the target is Nuclear receptor subfamily 1 group I member 2 (Rattus norvegicus) (UniProt Q9R1A7). Kind of assay: qHTS assay for small molecule activators of the rat pregnane X receptor (rPXR) signaling pathway (AID 651751; call rule not given here; note: 0% is about no effect). The conditions noted are these: rPXR reporter cells, luciferase (One-Glo), 24 h.
Assay [17] has as its target Glucocorticoid receptor (Homo sapiens) (UniProt P04150). Kind of assay: qHTS assay for small molecule agonists of glucocorticoid receptor signaling (AID 588532; active = well fitted curve in the direction sought with a large enough effect in the signal ratio, with a control signal flat; the % refers to the signal ratio;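 note: 100% = dexamethasone at 0.1 µM and 0% = DMSO only wells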). To be noted: HeLa MMTV-bla, beta-lactamase ratio, agonist, 18 h; activation: stronger effect = higher value, percent of dexamethasone control, DMSO zero. Summed up: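 Agonist-mode qHTS: GRE-driven beta-lactamase in HeLa cells exposed 18 h to titrated compounds (up to 92 uM), then CCF4 ratio read after 2 h at RT; Hill-fitted EC50, efficacy relative to 0.1 uM dexamethasone.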

Assay [18] has the same target. Kind of assay: qHTS assay for small molecule antagonists of glucocorticoid receptor signaling (AID 588533; active = well fitted inhibition curve with a large enough effect in the signal ratio, with a control signal flat, not every such curve was filed as active; the % refers to the signal ratio;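 note: cells stimulated with 2 nM dexamethasone as agonist; % is set by controls: 0 for no effect and ±100 for the full control effect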). The conditions noted are these: HeLa MMTV-bla, GRE beta-lactamase ratio, antagonist mode, 18 h; series mostly up to 76.8 µM. Summed up:
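Antagonist-mode qHTS: compound titrations added to GRE-bla HeLa cells, then dexamethasone 2 nM final; 18 h, 37 C. CCF4 FRET fluorescence normalized to dexamethasone and DMSO; IC50 from Hill fit.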

In assay [19] the target is Retinoic acid receptor RXR-alpha (Homo sapiens) (UniProt P19793). Kind of assay: qHTS assay for small molecule agonists of retinoid X receptor alpha signaling (AID 588544; calls by dose curve; note: potency is the fitted concentration of half-maximal effect;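 for activation: 0% = DMSO basal wells and 100% = reference agonist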). The conditions noted are these: HEK293T RXRa-UAS-bla, beta-lactamase reporter, 18 h; series mostly up to 76.7 µM.
Assay [20] addresses Thyroid hormone receptor beta (Homo sapiens) (UniProt P10828). Kind of assay: qHTS assay for small molecule agonists of thyroid hormone receptor beta signaling (AID 588545; calls by dose curve). To be noted: TR-UAS-bla GripTite HEK 293, beta-lactamase ratio, agonist mode, 18 h; series mostly up to 76.7 µM. Summed up: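 In this cell-based screen, titrated compounds act on HEK 293 cells held in medium with 2% charcoal/dextran FBS, NEAA and pyruvate for 18 hrs at 37 C. Responses are expressed relative to T3 (10 nM) as 100% and basal DMSO as 0%.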

Sequence of Glucocorticoid receptor (Homo sapiens) (P04150 whole entry, looked up): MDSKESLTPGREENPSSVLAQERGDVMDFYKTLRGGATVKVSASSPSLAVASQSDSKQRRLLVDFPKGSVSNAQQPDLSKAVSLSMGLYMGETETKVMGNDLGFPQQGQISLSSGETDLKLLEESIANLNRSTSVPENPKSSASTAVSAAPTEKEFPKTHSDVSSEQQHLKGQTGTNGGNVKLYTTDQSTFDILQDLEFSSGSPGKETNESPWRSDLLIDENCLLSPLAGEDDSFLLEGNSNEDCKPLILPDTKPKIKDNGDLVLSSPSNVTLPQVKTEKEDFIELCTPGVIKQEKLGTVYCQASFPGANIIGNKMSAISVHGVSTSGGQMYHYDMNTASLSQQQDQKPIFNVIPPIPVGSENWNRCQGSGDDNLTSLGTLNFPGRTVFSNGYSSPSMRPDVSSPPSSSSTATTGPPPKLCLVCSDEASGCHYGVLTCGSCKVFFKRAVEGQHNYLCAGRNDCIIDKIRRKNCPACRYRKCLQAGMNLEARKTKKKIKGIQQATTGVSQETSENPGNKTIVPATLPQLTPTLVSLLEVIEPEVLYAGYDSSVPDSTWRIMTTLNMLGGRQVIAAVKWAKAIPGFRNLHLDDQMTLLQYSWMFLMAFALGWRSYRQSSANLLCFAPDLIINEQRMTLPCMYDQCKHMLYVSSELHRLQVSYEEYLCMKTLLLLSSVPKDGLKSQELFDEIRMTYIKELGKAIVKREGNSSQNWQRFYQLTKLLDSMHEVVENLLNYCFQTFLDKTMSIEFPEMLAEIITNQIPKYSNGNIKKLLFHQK
Sequence of Nuclear receptor subfamily 1 group I member 2 (Rattus norvegicus) (Q9R1A7 whole entry, looked up): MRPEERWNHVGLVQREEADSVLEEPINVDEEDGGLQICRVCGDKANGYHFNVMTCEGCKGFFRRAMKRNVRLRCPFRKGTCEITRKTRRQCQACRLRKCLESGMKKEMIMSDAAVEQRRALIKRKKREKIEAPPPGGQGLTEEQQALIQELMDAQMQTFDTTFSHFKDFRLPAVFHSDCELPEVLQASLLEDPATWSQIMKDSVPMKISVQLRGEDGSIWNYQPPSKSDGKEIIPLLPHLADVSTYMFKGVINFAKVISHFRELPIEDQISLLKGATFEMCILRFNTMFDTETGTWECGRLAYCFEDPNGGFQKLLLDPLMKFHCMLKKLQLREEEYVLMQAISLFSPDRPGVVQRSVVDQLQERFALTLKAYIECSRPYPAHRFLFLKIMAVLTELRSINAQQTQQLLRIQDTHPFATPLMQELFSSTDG
Sequence of Thyroid hormone receptor beta (Homo sapiens) (P10828 whole entry, looked up): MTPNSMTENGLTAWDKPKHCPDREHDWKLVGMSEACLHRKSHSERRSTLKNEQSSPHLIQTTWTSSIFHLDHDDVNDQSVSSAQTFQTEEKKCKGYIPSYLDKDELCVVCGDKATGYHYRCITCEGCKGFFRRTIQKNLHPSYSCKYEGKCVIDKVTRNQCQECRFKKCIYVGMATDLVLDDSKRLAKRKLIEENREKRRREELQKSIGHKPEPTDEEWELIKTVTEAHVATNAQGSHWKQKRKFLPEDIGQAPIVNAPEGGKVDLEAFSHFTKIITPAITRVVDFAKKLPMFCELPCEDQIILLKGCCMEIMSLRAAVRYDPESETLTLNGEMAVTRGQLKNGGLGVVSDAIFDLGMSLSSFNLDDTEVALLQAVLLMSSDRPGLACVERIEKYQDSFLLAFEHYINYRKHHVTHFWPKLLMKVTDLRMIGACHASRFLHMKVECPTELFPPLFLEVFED
Sequence of Peroxisome proliferator-activated receptor gamma (Homo sapiens) (P37231 whole entry, looked up): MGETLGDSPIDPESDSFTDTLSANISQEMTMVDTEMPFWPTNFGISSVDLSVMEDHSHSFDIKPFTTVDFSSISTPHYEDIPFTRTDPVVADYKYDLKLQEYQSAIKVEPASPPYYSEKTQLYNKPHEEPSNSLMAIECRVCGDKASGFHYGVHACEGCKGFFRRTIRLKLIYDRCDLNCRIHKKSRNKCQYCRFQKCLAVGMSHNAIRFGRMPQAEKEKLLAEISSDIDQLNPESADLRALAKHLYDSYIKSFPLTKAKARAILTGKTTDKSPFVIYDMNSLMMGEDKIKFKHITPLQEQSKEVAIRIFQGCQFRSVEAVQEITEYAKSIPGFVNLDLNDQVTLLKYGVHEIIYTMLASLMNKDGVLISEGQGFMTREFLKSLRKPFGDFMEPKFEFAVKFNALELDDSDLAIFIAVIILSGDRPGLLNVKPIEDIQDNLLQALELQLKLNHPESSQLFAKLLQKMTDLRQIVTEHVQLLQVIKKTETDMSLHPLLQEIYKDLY
Sequence of Retinoic acid receptor RXR-alpha (Homo sapiens) (P19793 whole entry, looked up): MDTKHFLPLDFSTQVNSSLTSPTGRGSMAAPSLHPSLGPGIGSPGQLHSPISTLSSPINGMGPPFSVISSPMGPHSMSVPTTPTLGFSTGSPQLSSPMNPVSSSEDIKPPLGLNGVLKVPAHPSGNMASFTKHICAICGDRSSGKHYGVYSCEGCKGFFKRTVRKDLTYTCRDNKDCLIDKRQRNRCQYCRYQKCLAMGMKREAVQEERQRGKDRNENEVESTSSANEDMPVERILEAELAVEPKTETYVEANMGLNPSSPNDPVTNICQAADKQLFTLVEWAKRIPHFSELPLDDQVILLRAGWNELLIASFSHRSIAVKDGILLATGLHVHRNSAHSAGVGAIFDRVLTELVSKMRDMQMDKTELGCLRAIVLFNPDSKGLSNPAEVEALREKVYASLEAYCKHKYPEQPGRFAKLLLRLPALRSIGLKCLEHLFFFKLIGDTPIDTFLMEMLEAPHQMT
Sequence of Peroxisome proliferator-activated receptor alpha (Homo sapiens) (Q07869 whole entry, looked up): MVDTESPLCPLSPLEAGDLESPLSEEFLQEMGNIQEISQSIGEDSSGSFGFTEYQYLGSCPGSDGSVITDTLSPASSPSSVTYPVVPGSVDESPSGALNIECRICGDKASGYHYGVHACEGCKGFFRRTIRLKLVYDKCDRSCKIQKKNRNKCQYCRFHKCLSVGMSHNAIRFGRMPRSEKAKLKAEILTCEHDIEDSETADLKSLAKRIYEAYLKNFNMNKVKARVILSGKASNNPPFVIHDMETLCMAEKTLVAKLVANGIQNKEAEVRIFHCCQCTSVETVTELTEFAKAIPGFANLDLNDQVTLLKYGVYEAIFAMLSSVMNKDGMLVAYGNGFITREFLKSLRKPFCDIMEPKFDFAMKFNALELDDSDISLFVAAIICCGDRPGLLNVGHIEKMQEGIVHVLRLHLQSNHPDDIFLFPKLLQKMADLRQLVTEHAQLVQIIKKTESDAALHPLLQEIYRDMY
Sequence of Peroxisome proliferator-activated receptor delta (Homo sapiens) (Q03181 whole entry, looked up): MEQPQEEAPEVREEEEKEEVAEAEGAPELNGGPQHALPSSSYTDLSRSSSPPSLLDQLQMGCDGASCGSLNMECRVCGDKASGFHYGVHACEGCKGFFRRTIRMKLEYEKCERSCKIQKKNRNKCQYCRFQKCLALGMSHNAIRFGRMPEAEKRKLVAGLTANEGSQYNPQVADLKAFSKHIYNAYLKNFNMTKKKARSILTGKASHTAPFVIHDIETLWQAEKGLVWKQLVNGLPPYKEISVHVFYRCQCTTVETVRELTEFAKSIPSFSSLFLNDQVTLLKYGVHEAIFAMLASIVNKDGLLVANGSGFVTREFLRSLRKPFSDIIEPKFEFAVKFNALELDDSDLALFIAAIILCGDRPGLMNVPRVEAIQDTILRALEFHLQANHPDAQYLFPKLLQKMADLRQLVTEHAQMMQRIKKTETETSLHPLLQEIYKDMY
Sequence of Estrogen receptor (Homo sapiens) (P03372 whole entry, looked up): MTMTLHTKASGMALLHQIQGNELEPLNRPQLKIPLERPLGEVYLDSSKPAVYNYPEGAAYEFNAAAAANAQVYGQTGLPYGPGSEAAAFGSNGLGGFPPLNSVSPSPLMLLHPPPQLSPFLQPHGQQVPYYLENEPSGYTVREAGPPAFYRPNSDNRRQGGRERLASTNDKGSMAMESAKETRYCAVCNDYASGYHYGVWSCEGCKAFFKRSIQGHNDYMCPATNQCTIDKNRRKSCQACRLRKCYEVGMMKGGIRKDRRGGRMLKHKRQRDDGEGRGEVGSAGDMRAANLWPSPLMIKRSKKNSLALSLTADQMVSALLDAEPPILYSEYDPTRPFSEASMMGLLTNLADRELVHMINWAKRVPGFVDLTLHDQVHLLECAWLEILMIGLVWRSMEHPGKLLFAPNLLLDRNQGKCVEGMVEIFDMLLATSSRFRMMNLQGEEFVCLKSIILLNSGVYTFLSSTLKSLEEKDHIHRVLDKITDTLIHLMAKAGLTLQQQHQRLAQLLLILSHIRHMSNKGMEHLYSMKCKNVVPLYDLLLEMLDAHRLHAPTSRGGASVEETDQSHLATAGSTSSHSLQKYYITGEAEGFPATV

On to `CC1(C)CN=C(NN=C(/C=C/c2ccc(C(F)(F)F)cc2)/C=C/c2ccc(C(F)(F)F)cc2)NC1`, for which the results for the max response in assay [1] and in assay [4] were -117% and -2.05% (inactive), respectively. The Potency in assay [2] was 39.8 µM (active); in assay [6], 25.1 µM (active); in assay [7], 44.7 µM (active). Besides, the activation in assay [3] is -13.3% (inactive). The Potency result in [5] was “inactive”.
As for `CC1(c2ccc(Oc3ccccc3)cc2)OC(=O)N(Nc2ccccc2)C1=O` (centres undefined), the result in [8] was inactive. Besides, the values for the max response in [9], in [6] and in assay [7] were 19.6%, -28.5% (inactive) and -20.8% (inactive), respectively. The Potency in assay [10] is 31.6 µM (active); in [11], 5.01 µM (active). The activation in assay [3] is 4.76% (inactive). Moreover, the Potency result in assay [5] was “inactive”.
Take `COc1cnc(OC)n2nc(NS(=O)(=O)c3c(OCC(F)F)cccc3C(F)(F)F)nc12`: the Potency entry in assay [12], in assay [13], in assay [5] and in [15] was “inactive” throughout. For the same compound, the max response in [9] was 8.71%; in assay [10] it was -13.9% (inactive); in assay [4] it was -1.19% (inactive); in assay [6], -2.64% (inactive); in [7] it was -8.21% (inactive); in assay [16], -1.36% (inactive). The activity change % (negative = inhibition) in assay [14] was 9.04% (inactive). The activation was 1.45% (inactive) in assay [11] and 0.743% (inactive) in assay [3].
With `Clc1ccc([C@@]2(Cn3cncn3)C[C@H](Br)CO2)c(Cl)c1`, the activation in assay [17] was 2.56% (inactive); in assay [11], 0.484% (inactive); in [3], 1.22% (inactive). The Potency result in [18], in assay [13], in assay [5] and in assay [15] was “inactive” throughout. The Potency in assay [19] is 14.1 µM (active). Further, the values for the max response in assay [9], in assay [10] and in assay [4] were -6.47%, -7.83% (inactive) and 0.534% (inactive), respectively. In addition, the activity change % (negative = inhibition) in assay [14] is 2.29% (inactive).
As for `COP(=S)(OC)Oc1c(Cl)cc(C)cc1Cl`, the figures for the activation in assay [17] and in assay [11] were 2.7% (inactive) and 7.93% (inactive), respectively. For the same compound, the result in [8] was inactive. Further, the max response in [1] was -4.3%; in assay [9] it was -6.8%; in assay [10] it was -12.7% (inactive); in assay [4] it was 5.67% (inactive); in [6], -1.53% (inactive); in assay [7], -18.5% (inactive). Further, the max response in [16] was 1.76% (inactive). The Potency result in assay [2], in assay [13], in [19], in [5] and in assay [15] was “inactive” in each case. Also, in assay [14], the activity change % (negative = inhibition) was 7.32% (inactive).
On to `CS/C(C)=N/OC(=O)N(C)SN(C)C(=O)O/N=C(\C)SC`, for which the Potency entry in assay [12], in assay [18], in assay [2], in [13], in assay [20] and in [5] was “inactive” throughout. Further, in [15], the Potency entry was “inactive”. In addition, the values for the activation in assay [17] and in assay [3] were 10.5% (inactive) and 3.44% (inactive), respectively. For the same compound, the result in assay [8] was inactive. The max response in assay [1] is -23.5%; in assay [9], 3.2%; in assay [10] it was 15.5% (inactive); in [4] it was -1.01% (inactive); in [6] it was 6.17% (inactive); in assay [7] it was -6.07% (inactive). Further, the max response in assay [16] is -5.16% (inactive). Further, the activity change % (negative = inhibition) in assay [14] was -7.26% (inactive).
In the case of `OC(Cn1cncn1)(c1ccc(F)cc1)c1ccccc1F` (centres undefined), the Potency entry in [12], in assay [13], in assay [19], in assay [20], in assay [5] and in [15] was “inactive” each time. The outcome in [8] was inactive. Moreover, the max response in [9] was -19.4%; in assay [10], -2.11% (inactive); in [4] it was -2.15% (inactive); in assay [6], -4.37% (inactive); in assay [7], -3.84% (inactive). In assay [14], the activity change % (negative = inhibition) is 10.3% (inactive). The figures for the activation in [11] and in [3] were 0.874% (inactive) and -1.4% (inactive), respectively.
